Data taken from the supplement of paper PMC11732987, “Enantioselective OTUD7B fragment discovery through chemoproteomics screening and high-throughput optimisation” (Communications Chemistry, 2025).

Key:
Assay in all cases: log2 ratio of Biotin-Ahx-Ub-VS probe labelling (fragment/DMSO); higher = less target engagement (more negative = stronger competition), active = hit call of the paper (q ≤ 0.05, log2 ratio ≤ -1)
Conditions in all cases: compound concentration: 200 uM; treatment time: 3 h
USP34 = USP34 (UniProt Q70CQ2)
Procedure, shortened: (§1)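 HEK293T lysate, 495 µg per sample in Tris/CHAPS/IGEPAL buffer with protease inhibitors, was treated in triplicate with fragment at 200 µM or vehicle for 3 h and then with Biotin-Ahx-Ub-VS at 0.5 µM final for 1 h. Labelled DUBs were NeutrAvidin-enriched, digested with LysC and trypsin, and run by diaPASEF LC-MS/MS. Spectronaut label-free quantities were global-median-normalised, and values are average log2 fragment/vehicle ratios by unpaired t-test on proteins with ≥2 unique peptides.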

USP36 = molecular target: T1, USP36 (UniProt Q9P275)
T1 sequence (whole entry): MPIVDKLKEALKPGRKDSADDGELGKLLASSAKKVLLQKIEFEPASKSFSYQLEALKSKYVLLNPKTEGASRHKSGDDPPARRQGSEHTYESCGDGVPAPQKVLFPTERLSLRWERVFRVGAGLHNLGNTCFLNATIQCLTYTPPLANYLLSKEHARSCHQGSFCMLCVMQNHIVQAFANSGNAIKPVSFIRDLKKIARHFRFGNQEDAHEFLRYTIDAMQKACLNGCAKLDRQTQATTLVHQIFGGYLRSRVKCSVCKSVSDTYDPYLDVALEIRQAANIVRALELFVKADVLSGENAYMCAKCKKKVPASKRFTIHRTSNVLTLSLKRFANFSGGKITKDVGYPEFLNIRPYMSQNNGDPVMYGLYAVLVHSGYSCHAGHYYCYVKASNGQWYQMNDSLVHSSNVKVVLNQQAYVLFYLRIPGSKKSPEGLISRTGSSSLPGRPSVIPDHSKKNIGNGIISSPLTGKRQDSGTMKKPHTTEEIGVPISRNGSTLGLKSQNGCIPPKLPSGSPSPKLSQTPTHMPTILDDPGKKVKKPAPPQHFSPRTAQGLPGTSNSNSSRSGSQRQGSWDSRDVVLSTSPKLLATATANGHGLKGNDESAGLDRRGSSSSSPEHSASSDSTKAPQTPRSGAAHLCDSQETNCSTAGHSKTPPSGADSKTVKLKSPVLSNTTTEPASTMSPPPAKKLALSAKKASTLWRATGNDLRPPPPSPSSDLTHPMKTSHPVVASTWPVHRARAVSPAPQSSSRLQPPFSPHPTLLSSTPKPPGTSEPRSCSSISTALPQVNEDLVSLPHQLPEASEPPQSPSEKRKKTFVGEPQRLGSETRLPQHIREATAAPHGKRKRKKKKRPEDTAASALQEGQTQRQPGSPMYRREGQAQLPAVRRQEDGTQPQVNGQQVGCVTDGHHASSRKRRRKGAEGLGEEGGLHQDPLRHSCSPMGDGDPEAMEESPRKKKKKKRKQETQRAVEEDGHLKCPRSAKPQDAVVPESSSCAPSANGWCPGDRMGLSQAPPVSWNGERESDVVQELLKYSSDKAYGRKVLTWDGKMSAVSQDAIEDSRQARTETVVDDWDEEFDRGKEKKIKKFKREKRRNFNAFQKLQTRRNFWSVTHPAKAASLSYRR
Procedure, shortened: as §1

USP38 = molecular target: T2, USP38 (UniProt Q8NB14)
T2 sequence (whole entry): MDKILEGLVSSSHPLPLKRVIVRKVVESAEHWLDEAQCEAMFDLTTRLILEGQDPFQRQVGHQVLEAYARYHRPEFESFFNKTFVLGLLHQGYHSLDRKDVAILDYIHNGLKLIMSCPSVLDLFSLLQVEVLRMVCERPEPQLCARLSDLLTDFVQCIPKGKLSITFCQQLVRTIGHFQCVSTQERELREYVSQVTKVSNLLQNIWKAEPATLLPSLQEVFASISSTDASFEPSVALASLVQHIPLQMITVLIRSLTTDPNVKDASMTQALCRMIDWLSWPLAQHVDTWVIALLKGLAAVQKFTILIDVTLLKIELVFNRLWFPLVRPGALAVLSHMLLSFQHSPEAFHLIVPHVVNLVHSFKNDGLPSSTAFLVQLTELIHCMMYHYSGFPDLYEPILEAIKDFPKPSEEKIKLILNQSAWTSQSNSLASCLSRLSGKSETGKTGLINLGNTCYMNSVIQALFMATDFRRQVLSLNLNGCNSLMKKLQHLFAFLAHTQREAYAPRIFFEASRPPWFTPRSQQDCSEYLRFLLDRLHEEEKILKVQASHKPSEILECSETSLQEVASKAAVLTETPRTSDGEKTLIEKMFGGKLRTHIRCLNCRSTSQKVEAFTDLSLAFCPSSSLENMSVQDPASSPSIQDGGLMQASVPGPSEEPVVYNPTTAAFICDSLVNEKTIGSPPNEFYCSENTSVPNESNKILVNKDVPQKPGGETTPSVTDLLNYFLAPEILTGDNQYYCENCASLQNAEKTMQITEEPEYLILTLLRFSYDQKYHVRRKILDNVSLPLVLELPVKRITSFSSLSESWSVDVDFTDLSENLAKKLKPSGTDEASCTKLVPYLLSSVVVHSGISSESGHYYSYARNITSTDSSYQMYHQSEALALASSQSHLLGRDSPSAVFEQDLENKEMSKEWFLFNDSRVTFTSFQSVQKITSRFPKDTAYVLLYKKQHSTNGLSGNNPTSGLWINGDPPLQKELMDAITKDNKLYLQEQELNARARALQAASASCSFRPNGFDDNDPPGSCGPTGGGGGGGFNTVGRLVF
Procedure, shortened: as §1

USP39 = molecular target: T3, USP39 (UniProt Q53GS9)
T3 sequence (whole entry): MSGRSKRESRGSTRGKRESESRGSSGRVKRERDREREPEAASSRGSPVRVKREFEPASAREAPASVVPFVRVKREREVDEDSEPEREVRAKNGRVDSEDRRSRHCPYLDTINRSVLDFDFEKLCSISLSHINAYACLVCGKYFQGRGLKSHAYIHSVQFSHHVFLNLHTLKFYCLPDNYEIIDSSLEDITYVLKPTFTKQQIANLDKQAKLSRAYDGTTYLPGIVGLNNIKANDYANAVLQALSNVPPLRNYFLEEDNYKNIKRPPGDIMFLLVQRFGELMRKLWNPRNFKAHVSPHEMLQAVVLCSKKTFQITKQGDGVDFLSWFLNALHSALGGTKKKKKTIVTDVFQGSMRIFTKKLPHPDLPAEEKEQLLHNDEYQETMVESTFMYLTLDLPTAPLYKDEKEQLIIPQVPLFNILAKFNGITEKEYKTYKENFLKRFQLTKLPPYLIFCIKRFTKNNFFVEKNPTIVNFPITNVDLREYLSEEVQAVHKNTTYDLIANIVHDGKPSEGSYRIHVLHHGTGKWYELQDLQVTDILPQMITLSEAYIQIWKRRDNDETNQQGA
Procedure, shortened: as §1

USP4 = molecular target: T4, USP4 (UniProt Q13107)
T4 sequence (whole entry): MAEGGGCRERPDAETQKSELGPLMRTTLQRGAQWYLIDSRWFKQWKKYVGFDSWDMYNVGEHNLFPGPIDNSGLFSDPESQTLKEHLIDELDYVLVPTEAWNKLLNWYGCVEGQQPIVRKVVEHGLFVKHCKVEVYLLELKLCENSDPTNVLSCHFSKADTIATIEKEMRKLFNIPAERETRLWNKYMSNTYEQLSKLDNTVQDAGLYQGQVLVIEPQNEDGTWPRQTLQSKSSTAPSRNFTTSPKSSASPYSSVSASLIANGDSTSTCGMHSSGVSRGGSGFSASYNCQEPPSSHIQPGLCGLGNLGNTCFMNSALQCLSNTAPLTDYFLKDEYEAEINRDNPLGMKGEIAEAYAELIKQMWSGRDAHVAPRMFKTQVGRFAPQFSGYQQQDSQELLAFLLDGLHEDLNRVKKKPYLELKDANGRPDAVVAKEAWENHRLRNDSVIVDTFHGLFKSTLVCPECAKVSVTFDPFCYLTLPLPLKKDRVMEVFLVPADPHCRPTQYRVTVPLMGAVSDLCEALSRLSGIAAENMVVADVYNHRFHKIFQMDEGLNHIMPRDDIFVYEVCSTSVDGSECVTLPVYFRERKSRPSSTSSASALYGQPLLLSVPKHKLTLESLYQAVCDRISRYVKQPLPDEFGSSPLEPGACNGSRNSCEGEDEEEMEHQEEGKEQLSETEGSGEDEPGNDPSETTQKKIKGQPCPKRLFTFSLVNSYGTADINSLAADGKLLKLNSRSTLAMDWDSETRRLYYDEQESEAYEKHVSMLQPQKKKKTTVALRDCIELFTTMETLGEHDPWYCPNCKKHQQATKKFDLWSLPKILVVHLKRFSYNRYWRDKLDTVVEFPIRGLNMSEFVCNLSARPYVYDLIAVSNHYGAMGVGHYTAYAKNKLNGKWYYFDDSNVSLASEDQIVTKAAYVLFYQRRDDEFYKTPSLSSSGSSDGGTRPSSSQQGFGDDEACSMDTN
Procedure, shortened: as §1

Measured: log2 ratio of Biotin-Ahx-Ub-VS probe labelling

USP34, sequence (Q70CQ2 whole entry, the tested form may be a part): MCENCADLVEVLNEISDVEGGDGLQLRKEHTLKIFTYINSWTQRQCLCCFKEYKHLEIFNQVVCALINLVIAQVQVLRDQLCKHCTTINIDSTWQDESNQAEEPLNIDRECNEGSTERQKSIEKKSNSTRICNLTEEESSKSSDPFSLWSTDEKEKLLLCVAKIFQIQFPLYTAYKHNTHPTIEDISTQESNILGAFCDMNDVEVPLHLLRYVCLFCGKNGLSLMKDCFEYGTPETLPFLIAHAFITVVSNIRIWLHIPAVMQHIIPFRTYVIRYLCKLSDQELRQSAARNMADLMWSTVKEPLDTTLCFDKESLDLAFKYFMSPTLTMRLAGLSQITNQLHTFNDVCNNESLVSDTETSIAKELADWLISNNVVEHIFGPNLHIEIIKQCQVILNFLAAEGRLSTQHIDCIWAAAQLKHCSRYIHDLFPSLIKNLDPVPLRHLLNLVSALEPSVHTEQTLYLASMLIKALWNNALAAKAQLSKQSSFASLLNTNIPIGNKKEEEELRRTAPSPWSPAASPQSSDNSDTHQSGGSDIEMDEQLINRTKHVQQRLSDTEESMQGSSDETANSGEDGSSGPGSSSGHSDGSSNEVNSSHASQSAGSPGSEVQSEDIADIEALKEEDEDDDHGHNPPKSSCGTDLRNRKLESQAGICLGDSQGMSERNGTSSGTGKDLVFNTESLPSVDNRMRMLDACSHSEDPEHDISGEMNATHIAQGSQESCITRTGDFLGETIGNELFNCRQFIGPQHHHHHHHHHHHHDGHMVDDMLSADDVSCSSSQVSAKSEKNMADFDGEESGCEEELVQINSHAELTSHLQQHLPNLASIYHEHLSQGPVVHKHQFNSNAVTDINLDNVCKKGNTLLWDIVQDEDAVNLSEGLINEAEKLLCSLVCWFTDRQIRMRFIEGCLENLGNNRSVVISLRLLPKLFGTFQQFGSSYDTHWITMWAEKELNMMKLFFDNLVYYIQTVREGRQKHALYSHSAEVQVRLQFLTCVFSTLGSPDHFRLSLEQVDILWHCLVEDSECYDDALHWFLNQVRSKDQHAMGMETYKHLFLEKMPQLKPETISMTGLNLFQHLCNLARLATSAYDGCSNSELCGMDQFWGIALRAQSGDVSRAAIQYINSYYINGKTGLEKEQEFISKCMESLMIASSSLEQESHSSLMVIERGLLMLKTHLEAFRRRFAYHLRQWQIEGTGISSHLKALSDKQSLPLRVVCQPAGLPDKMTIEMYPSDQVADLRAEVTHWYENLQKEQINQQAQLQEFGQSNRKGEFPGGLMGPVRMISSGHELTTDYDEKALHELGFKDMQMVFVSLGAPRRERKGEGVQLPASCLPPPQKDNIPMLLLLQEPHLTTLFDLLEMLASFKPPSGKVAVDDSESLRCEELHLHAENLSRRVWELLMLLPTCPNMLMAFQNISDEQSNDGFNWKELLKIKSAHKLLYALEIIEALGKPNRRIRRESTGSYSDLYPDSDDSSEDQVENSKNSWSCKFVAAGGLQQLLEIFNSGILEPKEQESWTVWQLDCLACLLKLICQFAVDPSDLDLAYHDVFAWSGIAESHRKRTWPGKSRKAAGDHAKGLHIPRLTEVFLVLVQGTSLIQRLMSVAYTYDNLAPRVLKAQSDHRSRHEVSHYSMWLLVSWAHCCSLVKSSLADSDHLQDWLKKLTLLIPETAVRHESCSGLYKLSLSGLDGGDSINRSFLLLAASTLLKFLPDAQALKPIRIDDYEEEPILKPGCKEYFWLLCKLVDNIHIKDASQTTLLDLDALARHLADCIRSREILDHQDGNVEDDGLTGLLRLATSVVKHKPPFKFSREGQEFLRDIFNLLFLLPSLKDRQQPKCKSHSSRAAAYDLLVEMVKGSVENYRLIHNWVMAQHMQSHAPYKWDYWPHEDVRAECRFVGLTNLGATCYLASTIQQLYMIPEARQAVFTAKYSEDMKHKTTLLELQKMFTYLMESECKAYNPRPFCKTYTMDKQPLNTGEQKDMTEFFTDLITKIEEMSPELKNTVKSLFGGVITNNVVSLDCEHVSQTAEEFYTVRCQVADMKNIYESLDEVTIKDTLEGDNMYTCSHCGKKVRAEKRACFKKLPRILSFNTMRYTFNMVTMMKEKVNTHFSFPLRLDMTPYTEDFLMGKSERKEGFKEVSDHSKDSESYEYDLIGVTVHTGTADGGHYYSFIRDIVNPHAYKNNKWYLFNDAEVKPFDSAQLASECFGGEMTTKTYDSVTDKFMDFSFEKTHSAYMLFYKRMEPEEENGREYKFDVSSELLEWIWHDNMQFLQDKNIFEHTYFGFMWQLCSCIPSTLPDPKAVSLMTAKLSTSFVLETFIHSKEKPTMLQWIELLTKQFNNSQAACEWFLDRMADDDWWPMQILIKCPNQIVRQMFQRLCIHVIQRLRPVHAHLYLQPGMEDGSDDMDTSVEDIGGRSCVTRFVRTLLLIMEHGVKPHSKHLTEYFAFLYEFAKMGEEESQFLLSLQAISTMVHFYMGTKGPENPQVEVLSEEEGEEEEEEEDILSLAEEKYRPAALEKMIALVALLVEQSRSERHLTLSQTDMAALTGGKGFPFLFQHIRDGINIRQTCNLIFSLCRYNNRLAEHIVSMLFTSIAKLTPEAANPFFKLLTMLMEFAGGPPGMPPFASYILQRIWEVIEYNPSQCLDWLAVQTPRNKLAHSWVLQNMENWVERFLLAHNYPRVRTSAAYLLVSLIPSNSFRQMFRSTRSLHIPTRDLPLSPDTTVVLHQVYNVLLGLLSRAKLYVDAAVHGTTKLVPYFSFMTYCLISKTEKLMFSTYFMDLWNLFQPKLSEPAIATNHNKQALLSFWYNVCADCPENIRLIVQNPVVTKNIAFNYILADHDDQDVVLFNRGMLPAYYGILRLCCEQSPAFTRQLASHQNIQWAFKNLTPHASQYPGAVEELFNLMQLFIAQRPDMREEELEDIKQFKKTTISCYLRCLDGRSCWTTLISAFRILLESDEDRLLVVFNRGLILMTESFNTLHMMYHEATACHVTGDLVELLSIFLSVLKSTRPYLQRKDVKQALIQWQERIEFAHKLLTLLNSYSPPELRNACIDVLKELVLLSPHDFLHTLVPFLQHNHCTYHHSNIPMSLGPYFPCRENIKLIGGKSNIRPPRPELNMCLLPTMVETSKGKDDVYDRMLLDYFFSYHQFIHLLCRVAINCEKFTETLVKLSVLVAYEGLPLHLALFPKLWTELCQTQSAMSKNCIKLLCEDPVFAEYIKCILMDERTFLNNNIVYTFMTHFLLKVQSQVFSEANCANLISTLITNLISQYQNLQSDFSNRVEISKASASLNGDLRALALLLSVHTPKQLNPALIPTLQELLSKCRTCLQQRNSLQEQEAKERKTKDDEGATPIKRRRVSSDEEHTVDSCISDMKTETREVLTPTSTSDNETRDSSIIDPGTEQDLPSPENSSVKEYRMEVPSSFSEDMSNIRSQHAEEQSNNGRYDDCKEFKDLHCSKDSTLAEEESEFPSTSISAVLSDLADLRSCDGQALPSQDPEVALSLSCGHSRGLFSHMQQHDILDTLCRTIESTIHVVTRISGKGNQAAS

C#Cc1cccc(NC(=O)CCl)c1
inactive: USP34 -0.135 | USP36 -0.00355 | USP38 -0.119 | USP39 0.046 | USP4 0.0482
